Laboratory results reported in the supplement of paper PMC8728848.
Many of the other results were omitted from the sample, so the strongest signals are more common in it than they were.

Legend:
Test in all cases: glycan array binding signal (z-score within array); higher = stronger binding
Conditions in all cases: glycan notation: IUPAC condensed, linker removed
[1] = biological target: GlcNAc(a1-4)Gal(b1-4)GlcNAc(b1-3)Gal(b1-4)[Fuc(a1-3)]GlcNAc(b1-3)Gal(b1-4)[Fuc(a1-3)]GlcNAc
How it was run: (§1)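 The binding signal is a Z-score computed within each array. Data were drawn from 3228 arrays in the Consortium for Functional Glycomics database, restricted to those with a known protein sequence. Scores were averaged over arrays of the same protein sequence at different concentrations or buffers, and over linkers, and negative values can be taken as non-binding.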

[2] = biological target: GlcNAc(b1-2)[GlcNAc(b1-4)]Man(a1-3)[GlcNAc(b1-2)Man(a1-6)]Man(b1-4)GlcNAc(b1-4)GlcNAc
How it was run: as §1

[3] = biological target: GlcNAc(b1-2)[GlcNAc(b1-4)]Man(a1-3)[GlcNAc(b1-4)][GlcNAc(b1-2)Man(a1-6)]Man(b1-4)GlcNAc(b1-4)GlcNAc
How it was run: as §1

[4] = biological target: GlcNAc(b1-3)Gal(b1-4)GlcNAc(b1-3)Gal(b1-4)GlcNAc(b1-2)Man(a1-3)[GlcNAc(b1-3)Gal(b1-4)GlcNAc(b1-3)Gal(b1-4)GlcNAc(b1-2)Man(a1-6)]Man(b1-4)GlcNAc(b1-4)GlcNAc
How it was run: as §1

[5] = biological target: GlcNAc(b1-3)Gal(b1-4)GlcNAc(b1-3)Gal(b1-4)GlcNAc(b1-3)Gal(b1-4)GlcNAc(b1-2)Man(a1-3)[GlcNAc(b1-3)Gal(b1-4)GlcNAc(b1-3)Gal(b1-4)GlcNAc(b1-3)Gal(b1-4)GlcNAc(b1-2)Man(a1-6)]Man(b1-4)GlcNAc(b1-4)GlcNAc
How it was run: as §1

[6] = biological target: GlcNAc(b1-3)[GlcNAc(b1-4)][GlcNAc(b1-6)]GlcNAc
How it was run: as §1

Kdn(a2-6)Gal(b1-4)GlcNAc = biological target: Kdn(a2-6)Gal(b1-4)GlcNAc
How it was run: as §1

[7] = biological target: Man(a1-2)Man(a1-3)[Man(a1-2)Man(a1-6)]Man
How it was run: as §1

[8] = biological target: Man(a1-2)Man(a1-3)[Man(a1-2)Man(a1-6)]Man(a1-6)[Man(a1-2)Man(a1-2)Man(a1-3)]Man
How it was run: as §1

Man(a1-3)[Man(a1-6)]Man = biological target: Man(a1-3)[Man(a1-6)]Man
How it was run: as §1

[9] = biological target: Neu5Ac(a2-3)Gal(b1-3)GlcNAc(b1-2)[Neu5Ac(a2-3)Gal(b1-3)GlcNAc(b1-4)]Man(a1-6)[Neu5Ac(a2-3)Gal(b1-3)GlcNAc(b1-2)Man(a1-3)]Man(b1-4)GlcNAc(b1-4)GlcNAc
How it was run: as §1

[10] = biological target: Neu5Ac(a2-3)Gal(b1-3)GlcNAc(b1-3)Gal(b1-3)GlcNAc
How it was run: as §1

[11] = biological target: Neu5Ac(a2-3)Gal(b1-4)GlcNAc(b1-2)Man(a1-3)[GlcNAc(b1-4)][Neu5Ac(a2-3)Gal(b1-4)GlcNAc(b1-2)Man(a1-6)]Man(b1-4)GlcNAc(b1-4)GlcNAc
How it was run: as §1

[12] = biological target: Neu5Ac(a2-3)Gal(b1-4)GlcNAc(b1-2)Man(a1-3)[Neu5Ac(a2-6)Gal(b1-4)GlcNAc(b1-2)Man(a1-6)]Man(b1-4)GlcNAc(b1-4)GlcNAc
How it was run: as §1

[13] = biological target: Neu5Ac(a2-3)Gal(b1-4)GlcNAc(b1-3)Gal(b1-4)GlcNAc(b1-3)[Neu5Ac(a2-3)Gal(b1-4)GlcNAc(b1-3)Gal(b1-4)GlcNAc(b1-6)]GalNAc
How it was run: as §1

[14] = biological target: Neu5Ac(a2-3)Gal(b1-4)[Fuc(a1-3)]GlcNAc(b1-3)GalNAc
How it was run: as §1

[15] = biological target: Neu5Ac(a2-3)Gal6S(b1-4)[Fuc(a1-3)]GlcNAc
How it was run: as §1

[16] = biological target: Neu5Ac(a2-6)Gal(b1-4)GlcNAc
How it was run: as §1

[17] = biological target: Neu5Ac(a2-6)Gal(b1-4)GlcNAc(b1-2)Man(a1-3)[Gal(b1-4)GlcNAc(b1-2)Man(a1-6)]Man(b1-4)GlcNAc(b1-4)GlcNAc
How it was run: as §1

[18] = biological target: Neu5Ac(a2-6)Gal(b1-4)GlcNAc(b1-2)Man(a1-3)[GlcNAc(b1-2)Man(a1-6)]Man(b1-4)GlcNAc(b1-4)GlcNAc
How it was run: as §1

[19] = biological target: Neu5Ac(a2-6)Gal(b1-4)GlcNAc(b1-2)Man(a1-3)[Neu5Ac(a2-3)Gal(b1-4)GlcNAc(b1-2)Man(a1-6)]Man(b1-4)GlcNAc(b1-4)GlcNAc
How it was run: as §1

[20] = biological target: Neu5Ac(a2-6)Gal(b1-4)GlcNAc(b1-6)GalNAc
How it was run: as §1

[21] = biological target: Neu5Ac(a2-8)Neu5Ac(a2-3)Gal(b1-3)GalNAc(b1-4)[Neu5Ac(a2-8)Neu5Ac(a2-3)]Gal(b1-4)Glc
How it was run: as §1

[22] = biological target: Neu5Ac(a2-8)Neu5Ac(a2-8)Neu5Ac(a2-3)[Gal(b1-3)GalNAc(b1-4)]Gal(b1-4)Glc
How it was run: as §1

[23] = biological target: Neu5Ac(b2-6)Gal(b1-4)GlcNAc
How it was run: as §1

[24] = biological target: Neu5Gc(a2-3)Gal(b1-3)[Fuc(a1-4)]GlcNAc
How it was run: as §1

B1: Clec39 (Caenorhabditis elegans) (protein)
chain: MTSFYDNSSSSSKPVPLKTSRAQKIQILIFDNWKLILYGAISTLILVLAIMFSTLFFALPAANCDENSEPTKYYTTNAEITTTITTTNQKTTSTASSHLTTISSSATQIYSESSSSSTSQSTFTQSPPEISTTTIAPSDFSCQHGFTLVNNKCWKLVTSNQARPDADKICNGYGGATLFSIKSEQDNRAMIHFVKGQDIDFLWSGLLCSAGEPISCIWDIENGSTANYSNFADGFPNIVYGNCVYFITSGDEAGQWGNEQCGQVMNFVCELPATFQGKDGCKNNYEKSCYLRFDLNLTVPQAQNFCLEKCANLVSIHSANEVRFIMTIYDFIGEILIGALAPAQDFIYWLDGTPANYNNLKFFYNSTCVHMTVAPGMQNVGKWFTRFCTETGKFLCKRSIKNSCT
- glycan array binding signal (z-score) [1]: 3.59
- glycan array binding signal (z-score) [2]: 0.095
- glycan array binding signal (z-score) [3]: 0.673
- glycan array binding signal (z-score) [4]: 0.778
- glycan array binding signal (z-score) [5]: -0.221
- glycan array binding signal (z-score) [6]: 0.102
- glycan array binding signal (z-score) (Kdn(a2-6)Gal(b1-4)GlcNAc): 0.204
- glycan array binding signal (z-score) [7]: -0.005
- glycan array binding signal (z-score) [8]: 0.088
- glycan array binding signal (z-score) (Man(a1-3)[Man(a1-6)]Man): 0.047
- glycan array binding signal (z-score) [9]: 0.47
- glycan array binding signal (z-score) [10]: -0.142
- glycan array binding signal (z-score) [11]: 1.43
- glycan array binding signal (z-score) [12]: 2.22
- glycan array binding signal (z-score) [13]: -0.101
- glycan array binding signal (z-score) [14]: 4.34
- glycan array binding signal (z-score) [15]: -1.24
- glycan array binding signal (z-score) [16]: -1.22
- glycan array binding signal (z-score) [17]: 0.815
- glycan array binding signal (z-score) [18]: 0.613
- glycan array binding signal (z-score) [19]: -0.493
- glycan array binding signal (z-score) [20]: -0.055
- glycan array binding signal (z-score) [21]: 1.4
- glycan array binding signal (z-score) [22]: 0.076
- glycan array binding signal (z-score) [23]: -0.632
- glycan array binding signal (z-score) [24]: 1.01
